Results filed as inconclusive are left out. Activity calls are given as the source filed them. Calls come from the whole dose curve; as a rule, active = well fitted activation curve with a large enough effect; inconclusive = small, poorly fitted or top-dose-only effect; inactive = flat fitted curve, though single readings scatter.

This assay is described as follows: Cellular Toxicity (caspase-3) Jurkat (AID 655).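 Note: cells exposed to compound for 16 h at 37 °C before reading.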 The note with it: Jurkat caspase-3 activation, luminescence; caspase-3 activation: at 92.2 µM (top of the series), DMSO = 0%, tamoxifen = 100%. The text has this:
NIH Chemical Genomics Center [NCGC]
NIH Molecular Libraries Screening Centers Network [MLSCN]
National Institutes of Environmental Health Sciences [NIEHS]
National Toxicology Program [NTP]
We have developed a 1536-well cell-based assay for quantitative high throughput screening (qHTS) against a number of cell lines to determine in vitro caspase 3/7 of small molecules. This particular assay uses the Jurkat cell line which is derived from human T cell leukemia.
NCGC Assay Protocol Summary:
The Caspase-Glo 3/7 assay (Promega) is a homogeneous method to measure caspase-3 and caspase-7 activities in cultured cells. The quantitation of caspase 3/7 activity is based on the cleavage of a peptide-aminoluciferin substrate. After caspase cleaves the substrate the free aminoluciferin is liberated and serves as the substrate of luciferase, which generates the light. The luminescent signal is proportional to amount of caspase 3/7 activity present.
Using the Caspase-Glo 3/7 assay, the amount of caspase 3/7 activity was measured in the Jurkat cell line with complete culture medium following compound treatment for 16 hours. The assay was performed in opaque white 1536-well plates. In the screen, tamoxifen and doxorubicin were used as positive controls. Library compounds were measured for their ability to cause the activation of caspase 3/7 in the cell line, as reflected by an increase in luminescence signal, in a concentration-dependent manner. Data were normalized to the controls for basal activity (DMSO only) and 100% stimulation (100 uM tamoxifen). AC50 values were determined from concentration-response data modeled with the standard Hill equation.
qHTS protocol for caspase 3/7 assay in Jurkat cells
[Step] [Parameter] [Value] [Description]
1. Reagent; 5 uL; 5000 Jurkat cells/well
3. Controls; 23 nL; Tamoxifen 0.23 uM to 100 uM & Doxorubicin 7.0 pM to 100 uM
4. Time; 16 hr; 37 °C incubation
5. Reagent; 5 uL; Caspase-Glo 3/7 reagent
6. Time; 20 min; Room Temperature
7. Detection; Luminescence; Viewlux plate reader
Keywords: caspase 3/7, apoptosis, Jurkat cell line, luminescence, NTPHTS, NTPHTS_NCGC, NIEHS, EPA, DSSTox, MLSMR, MLSCN, NIH Roadmap, qHTS, NCGC
As for `O=C(O)CNC(=O)c1ccc([N+](=O)[O-])cc1`, the caspase-3 activation is 1.61% (inactive).

Regarding `CC(C)C=O`, the caspase-3 activation was 0.00972% (inactive). The result for `Cc1ccc2cccnc2c1` reads -0.667% (inactive). Take `NC(=S)NNC(N)=S`: the caspase-3 activation was 0.7% (inactive). In the case of `CC1(N)CCC(C(C)(C)N)CC1` (stereo not given), the caspase-3 activation is 1.23% (inactive). The result for `CCN(Cc1ccccc1)c1ccccc1` reads 1.93% (inactive); that for `CO[Si](CCCNCCC[Si](OC)(OC)OC)(OC)OC`, 2.91% (inactive). As to `Cc1cc(C2(c3cc(C)c(O)cc3C)OS(=O)(=O)c3ccccc32)c(C)cc1O`, the caspase-3 activation is 2.78% (inactive).

Regarding `CCC(O)C(C)(C)C` (stereo not given), the caspase-3 activation was 2.09% (inactive). The result for `Nc1c(Cl)cc(Cl)cc1Cl` reads 1.83% (inactive); that for `CCOCCOCC`, 1.67% (inactive). For the compound `O=[N+]([O-])c1ccc2nc[nH]c2c1`, the caspase-3 activation was 0.964% (inactive). The result for `O=C(O)c1cccc([N+](=O)[O-])c1` reads 0.351% (inactive); that for `ICCc1ccccc1`, 0.274% (inactive).

Turning to `CC(=O)OC(C)C`, the caspase-3 activation was -0.432% (inactive).

For `C=Cc1ccc(C=C)cc1`, the caspase-3 activation is -0.456% (inactive). The result for `O=C1OC(=O)c2c(Cl)c(Cl)c(Cl)c(Cl)c21` reads 0.457% (inactive).

As to `Cc1ccccc1C(N)=O`, the caspase-3 activation was 1.13% (inactive). The result for `Cc1ccc(C)c(N)c1` reads 0.403% (inactive); that for `CCC1CO1` (stereo not given), 1.29% (inactive). The result for `CCCCC(CC)COCC1CO1` (stereo not given) reads -3.18% (inactive); that for `Cc1cc(C)cc(N)c1`, 0.537% (inactive); that for `Cc1cccc2sc(N)nc12`, -0.319% (inactive).

In the case of `O=Cc1ccc(CO)o1`, the caspase-3 activation was -0.436% (inactive).

On to `CC(=O)c1ccccc1[N+](=O)[O-]`, for which the caspase-3 activation was 0.506% (inactive). The result for `Cc1cc(C(=O)O)ccc1[N+](=O)[O-]` reads -1.06% (inactive); that for `CC(=O)Nc1ccc(C)cc1`, 1.97% (inactive). The result for `CC(C)(C)c1ccc(OCC2CO2)cc1` (stereo not given) reads 15.6% (inactive).

Consider `O=[N+]([O-])c1cccc(C(F)(F)F)c1`, for which the caspase-3 activation was 0.763% (inactive). The result for `CCOCCO` reads 0.459% (inactive); that for `Nc1ccccc1[N+](=O)[O-]`, -0.598% (inactive). The result for `CSCCC=O` reads -1.33% (inactive); that for `CC(C)C(C)C`, -0.000823% (inactive). The result for `Cc1ccc(S(=O)(=O)NC2CCCCC2)cc1` reads 0.692% (inactive); that for `O=CNc1ccccc1`, 0.613% (inactive); that for `O=C(O)/C=C/C(=O)O`, 1.23% (inactive). Take `C=C(C)C(=O)OC`: the caspase-3 activation is 1.74% (inactive). The result for `Nc1cc([N+](=O)[O-])ccc1C(=O)O` reads -2.73% (inactive). The result for `[O-]/[N+](=N\O)c1ccccc1` reads -1.18% (inactive); that for `CCNc1cc(O)ccc1C`, 0.87% (inactive).

These data come from PubChem BioAssay (NCATS).
